According to the OligoGym collection:

What follows are sequences tested against LRRC45 (assay: pooled miR-30 sensor sort-seq; sequence = guide strand). Conditions: shRNA.
Also: reference of the scale not given here.

Sequence	sensor-assay potency score (higher = more potent)
TTCTGCAGGAAGCTCGCCCTCT	-0.654
TGCAGCTTCCTGCTGCTCCAGC	-1.24
AATAGTCTCCATCAAGTCGAGG	-1.73
TTGGCAGCAGACAAGTCTCTGA	-0.793
TGAACTTCCGCTCCAACTCGTC	-0.925
TTGAGAGCGTTGATGATGGAGT	-0.215

These sequences were tested against LRRC8D in the same assay as above. Conditions: shRNA.

Sequence	sensor-assay potency score (higher = more potent)
TTGTAGCTCACATCTAAGCATC	-1.4
TTAACATAACAACAGCTAGGTA	-0.589
TTATCCAGGATTGTCATGCTGG	-0.286
TTAAGTACAACTCTCGAAGGTT	0.166
TTATGAATGACTAACTTTGTAA	-0.367
TTTTTGAGCAAATACACCCAGG	-0.941
TATAGATCAAGTCACTATCTTC	-0.519
TGATCTTCCACAACAAGCCCGC	-0.444
TAAGGTGCCGCAACTCTCGGAG	0.33
TAACATAACAACAGCTAGGTAA	-0.029
TAGCTCACATCTAAGCATCTGA	0.32
TTTGTAAACATTCAGTAGCGGC	-0.948

Each sequence was assayed against LSG1 in the same assay as above. Conditions: shRNA.

Sequence	sensor-assay potency score (higher = more potent)
TTCTGTTCCTCTTCTAGCCGGA	0.394
TTGTGTATCTGCCTCTTCTGTG	-0.396
TTGATTGTTGAACTCTTACCAA	-0.2
TTGTGTGCAACCAGGAGTCAGT	-0.781
TAGCTCCTTAAAGAGCTCCAGT	-1.06
TTGAACTCTTACCAACATTAGG	-1.3
TGTGTCTCGTGAACCATCCCTT	0.477
TTGTTGAACTCTTACCAACATT	-1.39
TGATTGTTGAACTCTTACCAAC	-1.62
TTTCGAGCATCTACTATCTGGA	-0.305
TTGCTTTGTCTATCATCTCTGT	-0.0591
TAATATTAAGTTTTTCAGCTAC	-0.362

These sequences were tested against LTA4H in the same assay as above. Conditions: shRNA.

Sequence	sensor-assay potency score (higher = more potent)
TATATCTGTCAGATCAACCACA	0.143
TTTCACAGAAGGAGTGTCCTGA	0.561
TTGTCCATTGATCACTACTTTT	-1.71
TTTTTCTATTGTAAGGTCCTTT	0.0919
TAAACTTCATTCTTCCTTGTTC	0.185
TTCATGTGCAATGACATTGGAG	-0.277
TTGATGAGAAGAGAGATCCTTC	0.703
TTTGTATCCAAAACCAGGCTGC	0.416
TTTGACTTCTTGTCCATTGATC	-0.618
TGTAACTTTGTCTTTCTCCAAG	-0.956
